Experimental data: the supplement of paper PMC12669032

Columns and labels:
Test in all cases: growth AUC relative to DMSO control (median of replicates) (fraction); higher = more growth (less inhibition), active = hit call of the paper
Conditions in all cases: 20 µM; 24 h;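 active = AUC reduced over 20% with Padj below 0.05 in at least 2 of 3 replicates; inactive = otherwise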
Coprococcus comes = tested on: Coprococcus comes
Procedure, shortened: (§1)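 For each compound at 20 µM (1% DMSO), gut bacterial monocultures seeded at OD600 0.05 grew anaerobically in mGAM at 37 °C in round-bottom 96-well plates. Hourly OD600 readings over 24 h gave growth curves whose minimum OD was set to 0. Area under these curves was normalised to the plate median of solvent-only wells, or to row and column medians on the industrial chemical plate. Values are medians of three biological replicates grown on separate days.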

Escherichia coli ED1a = tested on: Escherichia coli ED1a
Procedure, shortened: as §1

Escherichia coli IAI1 = tested on: Escherichia coli IAI1
Procedure, shortened: as §1

Eubacterium rectale = tested on: Eubacterium rectale
Procedure, shortened: as §1

[1] = tested on: Fusobacterium nucleatum subsp. animalis
Procedure, shortened: as §1

Lactobacillus gasseri = tested on: Lactobacillus gasseri
Procedure, shortened: as §1

Lactobacillus paracasei = tested on: Lactobacillus paracasei
Procedure, shortened: as §1

Odoribacter splanchnicus = tested on: Odoribacter splanchnicus
Procedure, shortened: as §1

[2] = tested on: Parabacteroides distasonis
Procedure, shortened: as §1

Parabacteroides merdae = tested on: Parabacteroides merdae
Procedure, shortened: as §1

Roseburia intestinalis = tested on: Roseburia intestinalis
Procedure, shortened: as §1

Streptococcus salivarius = tested on: Streptococcus salivarius
Procedure, shortened: as §1

Measured: growth AUC

Cc1cccc(C)c1N(CC(=O)O)C(=O)CS(=O)(=O)[O-].[Na+]
inactive: Coprococcus comes 0.996 | Escherichia coli ED1a 0.973 | Escherichia coli IAI1 0.946 | Eubacterium rectale 0.847 | [1] 0.941 | Lactobacillus gasseri 0.987 | Lactobacillus paracasei 0.928 | Odoribacter splanchnicus 1.01 | [2] 0.965 | Parabacteroides merdae 0.997 | Roseburia intestinalis 0.979 | Streptococcus salivarius 0.972

CC(=O)Oc1c(Cl)c(Cl)c(Cl)c(Cl)c1Cl
inactive: Coprococcus comes 0.953 | Escherichia coli ED1a 0.936 | Escherichia coli IAI1 0.808 | Eubacterium rectale 0.942 | [1] 0.782 | Lactobacillus gasseri 0.871 | Lactobacillus paracasei 1.05 | Roseburia intestinalis 1.04 | Streptococcus salivarius 0.909
active: Odoribacter splanchnicus 0.548 | [2] 0.542 | Parabacteroides merdae 0.558

CCCCCCC(C)OC(=O)COc1nc(F)c(Cl)c(N)c1Cl (stereo not given)
inactive: Coprococcus comes 0.928 | Escherichia coli ED1a 1 | Escherichia coli IAI1 1.01 | Eubacterium rectale 0.875 | [1] 0.935 | Lactobacillus gasseri 0.967 | Lactobacillus paracasei 0.942 | Odoribacter splanchnicus 1.04 | [2] 0.919 | Parabacteroides merdae 0.891 | Roseburia intestinalis 0.967 | Streptococcus salivarius 0.966

CC1CN(C2CCCCCCCCCCC2)CC(C)O1 (mixture of isomers)
inactive: Coprococcus comes 0.992 | Escherichia coli ED1a 0.994 | Escherichia coli IAI1 0.971 | Eubacterium rectale 1.23 | [1] 0.955 | Lactobacillus gasseri 0.926 | Lactobacillus paracasei 1.02 | Odoribacter splanchnicus 1.14 | [2] 1.02 | Parabacteroides merdae 0.97 | Roseburia intestinalis 0.992 | Streptococcus salivarius 1

CC(CNC(=S)[S-])NC(=S)[S-].[Zn+2] (mixture of isomers)
inactive: Coprococcus comes 1.04 | Escherichia coli ED1a 0.997 | Escherichia coli IAI1 0.983 | Eubacterium rectale 1.15 | [1] 1.08 | Lactobacillus gasseri 0.956 | Lactobacillus paracasei 1.14 | Odoribacter splanchnicus 0.945 | [2] 1.01 | Parabacteroides merdae 1.02 | Roseburia intestinalis 0.979 | Streptococcus salivarius 0.988

CCOc1ccc2c(c1)C(C)=CC(C)(C)N2
inactive: Coprococcus comes 1.03 | Escherichia coli ED1a 1.03 | Escherichia coli IAI1 0.986 | Eubacterium rectale 1.06 | [1] 1.03 | Lactobacillus gasseri 0.992 | Lactobacillus paracasei 1.02 | Odoribacter splanchnicus 1.07 | [2] 0.97 | Parabacteroides merdae 1.01 | Roseburia intestinalis 1.04 | Streptococcus salivarius 1.06

CCOC(=O)C(C)N(C(=O)c1ccccc1)c1ccc(Cl)c(Cl)c1 (stereo not given)
active: [2] 0.733
inactive: Coprococcus comes 0.971 | Escherichia coli ED1a 1.03 | Escherichia coli IAI1 0.991 | Eubacterium rectale 1.04 | [1] 1.02 | Lactobacillus gasseri 0.935 | Lactobacillus paracasei 1.03 | Odoribacter splanchnicus 0.985 | Parabacteroides merdae 0.939 | Roseburia intestinalis 0.958 | Streptococcus salivarius 0.947

COC(=O)COc1ccc(Cl)cc1C
inactive: Coprococcus comes 1.04 | Escherichia coli ED1a 0.969 | Escherichia coli IAI1 1.01 | Eubacterium rectale 0.979 | [1] 1.03 | Lactobacillus gasseri 1.01 | Lactobacillus paracasei 1.03 | Odoribacter splanchnicus 1.01 | [2] 1.01 | Parabacteroides merdae 1.03 | Roseburia intestinalis 0.975 | Streptococcus salivarius 1.01

O=C(Nc1ccc(Cl)cc1C(O)c1ccccc1)c1ccncc1 (stereo not given)
inactive: Coprococcus comes 1.04 | Escherichia coli ED1a 0.997 | Escherichia coli IAI1 0.958 | Eubacterium rectale 1.12 | [1] 1.08 | Lactobacillus gasseri 0.966 | Lactobacillus paracasei 0.943 | Odoribacter splanchnicus 0.971 | [2] 0.983 | Parabacteroides merdae 0.979 | Roseburia intestinalis 0.994 | Streptococcus salivarius 1

COC(=O)c1ccccc1S(=O)(=O)NC(=O)Nc1nc(OC(F)F)cc(OC(F)F)n1
inactive: Coprococcus comes 1 | Escherichia coli ED1a 1.02 | Escherichia coli IAI1 1.01 | Eubacterium rectale 0.964 | [1] 0.957 | Lactobacillus gasseri 1.19 | Lactobacillus paracasei 1.04 | Odoribacter splanchnicus 0.99 | [2] 1.04 | Parabacteroides merdae 1 | Roseburia intestinalis 1.01 | Streptococcus salivarius 0.994

Cc1ccc2c(c1)[C@H](Nc1nc(N)nc(C(C)F)n1)[C@@H](C)C2 (stereo not given in full)
inactive: Coprococcus comes 0.968 | Escherichia coli ED1a 1.03 | Escherichia coli IAI1 1.02 | Eubacterium rectale 0.91 | [1] 0.857 | Lactobacillus gasseri 0.982 | Lactobacillus paracasei 0.986 | Odoribacter splanchnicus 0.902 | [2] 1.09 | Parabacteroides merdae 0.972 | Roseburia intestinalis 0.948 | Streptococcus salivarius 1.01

Nc1cccc(O)c1
inactive: Coprococcus comes 1.06 | Escherichia coli ED1a 1.01 | Escherichia coli IAI1 1.01 | Eubacterium rectale 0.984 | [1] 1 | Lactobacillus gasseri 1.04 | Lactobacillus paracasei 0.94 | Odoribacter splanchnicus 0.975 | [2] 0.993 | Parabacteroides merdae 1 | Roseburia intestinalis 0.989 | Streptococcus salivarius 1.02

CCOCOc1ccc(C(=O)Nc2cccc(Cl)c2Cl)cc1
inactive: Coprococcus comes 0.977 | Escherichia coli ED1a 0.977 | Escherichia coli IAI1 0.953 | Eubacterium rectale 0.961 | [1] 0.901 | Lactobacillus gasseri 1.05 | Lactobacillus paracasei 0.985 | Odoribacter splanchnicus 0.975 | [2] 0.976 | Parabacteroides merdae 0.961 | Roseburia intestinalis 1 | Streptococcus salivarius 0.989

Cn1cc(C(=O)Nc2ccc(F)cc2-c2ccc(Cl)c(Cl)c2)c(C(F)F)n1
inactive: Coprococcus comes 0.921 | Escherichia coli ED1a 1.01 | Escherichia coli IAI1 0.997 | Eubacterium rectale 0.953 | [1] 0.944 | Lactobacillus gasseri 0.881 | Lactobacillus paracasei 0.968 | Odoribacter splanchnicus 0.865 | Parabacteroides merdae 0.892 | Roseburia intestinalis 0.989 | Streptococcus salivarius 0.897
active: [2] 0.741

CCNc1nc(Cl)nc(N(CC)CC)n1
inactive: Coprococcus comes 1.02 | Escherichia coli ED1a 1.02 | Escherichia coli IAI1 0.971 | Eubacterium rectale 1.04 | [1] 1.11 | Lactobacillus gasseri 0.925 | Lactobacillus paracasei 0.997 | Odoribacter splanchnicus 1.04 | [2] 1.07 | Parabacteroides merdae 1 | Roseburia intestinalis 1.01 | Streptococcus salivarius 1.02

COc1c(I)cc(C#N)cc1I
inactive: Coprococcus comes 0.973 | Escherichia coli ED1a 1 | Escherichia coli IAI1 0.975 | Eubacterium rectale 1 | [1] 0.981 | Lactobacillus gasseri 0.895 | Lactobacillus paracasei 0.911 | Odoribacter splanchnicus 1.03 | [2] 0.966 | Parabacteroides merdae 0.944 | Roseburia intestinalis 0.989 | Streptococcus salivarius 0.982

O=c1oc(-c2ccccc2)nc2ccccc12
inactive: Coprococcus comes 0.996 | Escherichia coli ED1a 0.967 | Escherichia coli IAI1 0.946 | Eubacterium rectale 0.948 | [1] 0.935 | Lactobacillus gasseri 0.971 | Lactobacillus paracasei 0.915 | Odoribacter splanchnicus 0.893 | [2] 1.05 | Parabacteroides merdae 0.988 | Roseburia intestinalis 0.979 | Streptococcus salivarius 0.981

ClC=C(c1ccc(Cl)cc1)c1ccc(Cl)cc1
inactive: Coprococcus comes 0.942 | Escherichia coli ED1a 0.99 | Escherichia coli IAI1 0.977 | Eubacterium rectale 0.977 | [1] 0.98 | Lactobacillus gasseri 0.915 | Lactobacillus paracasei 0.946 | Odoribacter splanchnicus 1.07 | [2] 0.977 | Parabacteroides merdae 0.948 | Roseburia intestinalis 0.932 | Streptococcus salivarius 0.928

O=C(O)CNC(=O)c1cnccc1C(F)(F)F
inactive: Coprococcus comes 0.96 | Escherichia coli ED1a 1.03 | Escherichia coli IAI1 1.02 | Eubacterium rectale 1.01 | [1] 1.14 | Lactobacillus gasseri 0.903 | Lactobacillus paracasei 1.11 | Odoribacter splanchnicus 1.02 | [2] 1.03 | Parabacteroides merdae 0.992 | Roseburia intestinalis 1.03 | Streptococcus salivarius 1

CNC(=O)/C(=N/OC)c1ccccc1COc1cc(C)ccc1C
inactive: Coprococcus comes 0.974 | Escherichia coli ED1a 1.01 | Escherichia coli IAI1 1 | Eubacterium rectale 0.92 | [1] 0.931 | Lactobacillus gasseri 1.01 | Lactobacillus paracasei 1.01 | Odoribacter splanchnicus 0.981 | [2] 0.92 | Parabacteroides merdae 0.926 | Roseburia intestinalis 1.02 | Streptococcus salivarius 1.06

CCc1cccc(CC)c1N(COC)C(=O)CS(=O)(=O)[O-].[Na+]
inactive: Coprococcus comes 0.971 | Escherichia coli ED1a 0.979 | Escherichia coli IAI1 0.987 | Eubacterium rectale 1.02 | [1] 1.07 | Lactobacillus gasseri 1.05 | Lactobacillus paracasei 1.02 | Odoribacter splanchnicus 1.01 | [2] 1 | Parabacteroides merdae 1.01 | Roseburia intestinalis 1.03 | Streptococcus salivarius 0.964

Oc1ccccc1
inactive: Coprococcus comes 1.03 | Escherichia coli ED1a 1 | Escherichia coli IAI1 0.983 | Eubacterium rectale 0.983 | [1] 1.04 | Lactobacillus gasseri 1.08 | Lactobacillus paracasei 1.04 | Odoribacter splanchnicus 0.984 | [2] 1.04 | Parabacteroides merdae 1.01 | Roseburia intestinalis 1.04 | Streptococcus salivarius 0.987

CC1=C(C(=O)Nc2ccccc2)CCCO1
inactive: Coprococcus comes 1.01 | Escherichia coli ED1a 0.992 | Escherichia coli IAI1 0.981 | Eubacterium rectale 0.974 | [1] 0.969 | Lactobacillus gasseri 0.952 | Lactobacillus paracasei 1.03 | Odoribacter splanchnicus 1.05 | [2] 0.974 | Parabacteroides merdae 1.01 | Roseburia intestinalis 0.996 | Streptococcus salivarius 1.03

CC(=O)CC(c1ccccc1)c1c(O)c2ccccc2oc1=O (stereo not given)
inactive: Coprococcus comes 1.01 | Escherichia coli ED1a 0.967 | Escherichia coli IAI1 0.982 | Eubacterium rectale 0.963 | [1] 1.02 | Lactobacillus gasseri 0.957 | Lactobacillus paracasei 0.943 | Odoribacter splanchnicus 0.927 | [2] 0.907 | Parabacteroides merdae 1.01 | Roseburia intestinalis 0.952 | Streptococcus salivarius 1

CC(=O)Nc1cc(NS(=O)(=O)C(F)(F)F)c(C)cc1C
inactive: Coprococcus comes 0.977 | Escherichia coli ED1a 0.978 | Escherichia coli IAI1 0.976 | Eubacterium rectale 0.947 | [1] 0.983 | Lactobacillus gasseri 1.12 | Lactobacillus paracasei 0.563 | Odoribacter splanchnicus 1.03 | [2] 1.05 | Parabacteroides merdae 0.966 | Roseburia intestinalis 1.02 | Streptococcus salivarius 1
